VHR inh abs – inhibitors of human VHR1 phosphatase (DUSP3). P51452. recombinant VHR phosphatase, pNPP absorbance. inhibition, % at 13.3 µM. 290,000 tested, 0.52% active; in the data active = inhibition above about 50%
SARS 3CLpro inh – SARS-CoV 3CLpro protease inhibition | P0C6X7 | recombinant SARS-CoV 3CLpro, quenched FRET peptide cleavage | inhibition, % at 6 µM | 290,000 tested, 0.14% active | AID 1706; in the data active = inhibition above about 12%
SSB-PriA inh – K. pneumoniae PriA-SSBct interaction inhibition; AlphaScreen SSBct-PriA binding, biotinylated peptide; inhibition, % at 33 µM; 430,000 tested, 0.6% active; in the data active = inhibition mostly above about 37%, no sharp cut-off; inactive = mostly below about 20%
CCHFV vOTU inh – blocks the CCHF virus ovarian tumor domain protease; 370,000 tested, 0.55% active; CCHFV vOTU protease, Pep-AMC fluorescence; inhibition, % at 11.5 µM; AID 651958; in the data active = inhibition above about 30%
RecA splice inh – blocks M. tuberculosis RecA intein splicing; inhibition, % (test concentration not listed); 290,000 tested, 0.75% active; P9WHJ3; cell-free RecA intein splicing, fluorescence; AID 2221; in the data active = inhibition above about 30%
Target sequence (P9WHJ3 whole entry, looked up, canonical isoform): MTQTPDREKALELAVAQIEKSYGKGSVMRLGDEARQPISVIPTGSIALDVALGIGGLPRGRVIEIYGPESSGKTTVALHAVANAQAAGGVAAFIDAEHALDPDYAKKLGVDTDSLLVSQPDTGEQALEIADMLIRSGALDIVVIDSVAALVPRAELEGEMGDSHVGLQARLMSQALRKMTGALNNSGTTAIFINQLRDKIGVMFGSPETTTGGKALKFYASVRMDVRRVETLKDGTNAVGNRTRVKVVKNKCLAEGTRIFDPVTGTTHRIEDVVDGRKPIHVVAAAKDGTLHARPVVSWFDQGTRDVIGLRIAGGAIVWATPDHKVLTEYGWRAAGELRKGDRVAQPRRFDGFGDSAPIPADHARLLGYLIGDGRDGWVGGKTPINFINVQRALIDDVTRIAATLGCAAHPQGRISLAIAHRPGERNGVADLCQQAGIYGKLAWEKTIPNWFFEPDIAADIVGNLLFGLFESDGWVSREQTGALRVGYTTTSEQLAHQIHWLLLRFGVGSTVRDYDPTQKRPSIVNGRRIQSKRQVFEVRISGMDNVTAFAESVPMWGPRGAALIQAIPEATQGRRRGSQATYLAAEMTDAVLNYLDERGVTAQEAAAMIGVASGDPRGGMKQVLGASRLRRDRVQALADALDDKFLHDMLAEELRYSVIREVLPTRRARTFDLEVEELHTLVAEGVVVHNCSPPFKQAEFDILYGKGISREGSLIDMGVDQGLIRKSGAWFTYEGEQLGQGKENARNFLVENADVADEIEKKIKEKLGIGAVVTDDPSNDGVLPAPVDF
A number is an active result; – = inactive; · = no result given. Shown are actives, neighbours in structure and some others; about 1.7% of the full set was active somewhere.

SMILES	VHR inh abs	SARS 3CLpro inh	SSB-PriA inh	CCHFV vOTU inh	RecA splice inh
O=C(Cn1cncn1)N1CCC[C@H](Cc2nc(-c3ccccc3F)no2)C1	·	·	–	·	·
CCNc1nn(CC(=O)Nc2cccc(C(C)=O)c2)c(N)c1-c1nc(-c2ccccc2C)no1	·	·	–	·	·
COCc1cc(N2CCN(C(=O)OC(C)(C)C)C[C@@H]2C)ccc1N1C[C@@H](C)O[C@@H](C)C1	·	·	·	–	·
O=C(NCCCn1ccnc1)C(=O)NCC1OCCN1S(=O)(=O)c1ccc(Cl)cc1 (centres undefined)	–	–	60.9	–	–
CC(=O)c1ccc(NC(=S)N2CCN(CCN3C(=O)c4cccc5cccc(c45)C3=O)CC2)cc1	55	–	–	–	–
CN1CCc2c(sc3c2C(=O)NC(c2ccccn2)N3)C1 (centres undefined)	–	–	85	–	–
O=C1OCC2OC(O)C(O)C(O)C2OC(=O)c2cc(O)c(O)c(O)c2-c2c(O)c(O)c3oc(=O)c4c(c(O)c(O)c5oc(=O)c2c3c54)-c2c1cc(O)c(O)c2O (centres undefined)	121	·	·	·	·
Cc1ccc(S(=O)(=O)N2[C@@H](c3cccc(Cl)c3)C(C(=O)O)=CC[C@H]2c2ccc(Cl)cc2)cc1	·	·	–	–	·
O=C(Nc1nc2c(Cl)c(Cl)ccc2s1)C1CCCCC1	·	·	–	·	·
Cc1cc(C)n(/N=C/c2ccc(C(C)C)cc2)c(=O)c1C#N	51	–	·	–	–
CCOc1ccc(NC(=O)N(c2ccccc2)c2ccccc2)cc1	–	–	–	–	·
CS(=O)(=O)N1CCN=C1SCc1ccc(Br)cc1	–	–	–	–	–
COc1cccc(NP(=O)(Oc2ccccc2Cl)Oc2ccccc2Cl)c1	–	–	–	–	–
CCOc1nn(CC)cc1C(=O)Nc1cccc(C(C)=O)c1	·	·	–	·	·
COC(=O)[C@]12C[C@H](CC(=O)N3CCCC3)C(=O)N(Cc3ccc4c(c3)OCO4)C1=C[C@H](C(C)(C)C)O[C@@H]2C	·	·	·	–	·
C(=NNc1nncc2ccccc12)c1ccccn1	·	·	51.0	·	·
c1ccc(C2[C@H]3CN(Cc4cccnc4)[C@H](c4ccccc4)C34CC2(c2cccnc2)C4)cc1 (some centres undefined)	–	·	–	–	37
CC(=O)N1CCC(C(=O)NCc2cncc(-c3ccsc3)c2)CC1	·	·	–	·	·
COc1cccc(NC(=O)CSc2ccc(-c3ccccn3)nn2)c1	·	·	76	·	·
COc1cc(C)ccc1OCc1cc(C(=O)N(Cc2nccn2C)C(C)C)no1	52	–	–	–	–
C=CC(=O)Nc1cccc(Oc2ccnc(Nc3ccc(N4CCN(C)CC4)cc3)n2)c1	·	·	61	–	·
CCc1ccc(C(=O)NNC(=S)Nc2ccc(S(N)(=O)=O)cc2)s1	–	–	–	–	63
CCSc1ccc(CC(=O)Nc2nnc(-c3ccccc3)o2)cc1	·	·	–	·	·
CC(Nc1c[nH]c(=O)[nH]c1=O)c1ccccc1 (centres undefined)	–	–	–	–	61.2
CCCc1nnsc1C(=O)NCCn1ccnc1-c1ncccn1	·	·	72	·	·
SMILES	VHR inh abs	SARS 3CLpro inh	SSB-PriA inh	CCHFV vOTU inh	RecA splice inh
CCOC(=O)CC(=O)CSc1ccc2nnc(-c3ccccn3)n2n1	·	·	–	·	·
CCN1CCCc2cc(CCNC(=O)C(=O)NCCc3ccccc3)ccc21	·	·	–	·	·
c1ccc(-c2nn[nH]n2)cc1	–	–	–	–	·
CCOc1cccc(CN2CCC(CCC(=O)NC3CC3)CC2)c1O	51.3	–	–	–	–
Cc1ccc(OCc2n[nH]c(=S)n2-c2ccc(Br)cc2)cc1	58	–	–	–	–
Cn1c(O)c(/C=C/C=Nc2ccccc2)c(=O)n(C)c1=S	54	–	·	–	–
Cc1cc(C)cc(Cn2ncc(Cl)c(Cl)c2=O)c1	–	–	–	–	55.9
C(=N\Nc1nncc2ccccc12)/c1ccccc1	–	–	–	–	·
Cc1ccc(S(=O)(=O)N=C2C=C(Nc3cccc(C(=O)O)c3)C(=O)c3ccccc32)cc1	·	·	–	·	·
Cc1cccc(-n2ncc3c(NC(C)C)ncnc32)c1	–	–	–	–	–
CCOc1ccc(NC(=O)NCC2CCN(Cc3ccc(F)cc3)CC2)cc1	57	–	–	–	–
Cc1ccccc1S(=O)(=O)Cc1ccc(C(=O)NCc2ccccc2)o1	57	–	–	–	–
COc1ccc(C(CC(=O)c2ccco2)Sc2cccc3cccnc23)cc1OC (centres undefined)	·	·	81	·	·
Nn1cnnc1NN=Cc1cc(Br)cc(Br)c1O	·	·	–	·	·
O=C(CSc1nnc(-c2ccc(O)cc2)n1Cc1ccco1)c1ccccc1	–	–	–	–	–
CCn1cc(CN2CCC(C(=O)Nc3cccc(-c4cccc(F)c4)c3)CC2)cn1	–	–	39	–	–
Cc1ccsc1CCC(=O)N1CC(S(=O)(=O)c2ccc(F)cc2)C1	·	·	–	·	·
CCOc1ccccc1NCc1cc(=O)oc2cc(C)c(O)cc12	55	–	–	–	–
CN(C)c1ccc(C(CNC(=O)c2ccc(Cl)cc2)N(C)C)cc1 (centres undefined)	·	·	–	·	·
Cc1ccc(CNC(=O)c2cn(C)c3ccc(S(=O)(=O)N4CCOCC4)cc3c2=O)cc1	52.1	–	–	–	–
C#CCSc1nc2sc3c(c2c(=O)n1C)CCC3	58	–	–	–	–
COc1ccc(CC(=O)O/N=C(\N)Cc2cccc3ccccc23)cc1OC	–	–	–	–	32
COc1ccc(C(=O)C=CNNC(=O)c2ccc(Cl)cc2)cc1	58	–	·	–	–
c1ccc(-c2nnsc2-c2ncc[nH]2)cc1	–	–	–	–	–
COc1ccc(NC(=O)c2ccc([N+](=O)[O-])cc2)cc1N1CCCCC1=O	·	·	–	·	·
SMILES	VHR inh abs	SARS 3CLpro inh	SSB-PriA inh	CCHFV vOTU inh	RecA splice inh
CC(Oc1ccc2c3c(c(=O)oc2c1)CCCC3)C(=O)NCCCn1ccnc1 (centres undefined)	58	–	–	–	–
CCOc1ccc(-c2cnc(N)n2C)cc1	–	–	–	–	–
COc1ccc(-c2c(NC(=O)c3cccs3)oc3c(sc4ccccc43)c2=O)cc1	·	·	–	·	·
COc1ccccc1C(C)Nc1ccc(S(=O)(=O)N2CCOCC2)cc1[N+](=O)[O-] (centres undefined)	·	·	70	·	·
Cc1nn(S(=O)(=O)c2ccccc2[N+](=O)[O-])c(C)c1Sc1ccccc1	·	·	37.0	·	·
Cc1cc(NC(=O)CSc2ncc(-c3ccccc3)n2C2CCCCC2)no1	·	·	–	·	·
COc1cc2ccccc2cc1C(=O)N1CCNC(=O)C1(C)C	·	·	–	·	·
Cc1ccc(N(CCCCN2C(=O)c3ccccc3C2=O)C(=O)c2cccs2)cc1	–	–	66	–	–
CC(=O)N1CCC(CN2CCCC2)CC1	·	·	38	·	·
CCn1c(=O)n(CC)c2cc(N3CCCC3)c(NC(=O)c3ccc(C)cc3)cc21	56	–	–	–	–
COC(=O)c1ccc(N2CCc3ccccc32)c([N+](=O)[O-])c1	–	–	52	–	–
